Shown are actives, neighbours in structure and some others; about 6.9% of the full set was active somewhere.
SW480 rereplic – A quantitative high throughput screen for small molecules that induce DNA re-replication in SW480 colon adenocarcinoma cells | Potency, µM (titrated, usually from 46.1 µM), without a hit: top-dose re-replication activation, usual class: activators | 340,000 compounds, 1.8% hits | SW480 DNA re-replication, Hoechst DNA content imaging, 48 h; note: potency is the fitted concentration of half-maximal effect; % of control where 0% means no effect; nearly all actives have a fitted effect of over 55% in size
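Image-based read-out: total Hoechst fluorescence of nuclei (405 nm excitation, 500-530 nm emission), with hits raising the fraction of high-intensity nuclei. SW480 colon cells incubated 48 hr with compounds at 37 C.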
Vif-A3G inh – qHTS for Inhibitors of Vif-A3G Interactions: qHTS | DNA dC->dU-editing enzyme APOBEC-3G (Homo sapiens), Q9HC16 | HeLa A3G-eYFP + Vif (tagged APOBEC3G with the HIV-1 protein that degrades it), YFP fluorescence, overnight | Potency, µM (top dose mostly 46.1 µM), without a hit: at the highest dose activity, negative = active, most hits filed as inhibitors | 410,000 compounds, 0.076% hits | AID 602310, 2012; note: potency is the fitted concentration of half-maximal effect; % is set by controls: 0 for no effect and ±100 for the full control effect; nearly all actives have a fitted effect of over 60% in size
Target sequence (Q9HC16 whole entry, looked up): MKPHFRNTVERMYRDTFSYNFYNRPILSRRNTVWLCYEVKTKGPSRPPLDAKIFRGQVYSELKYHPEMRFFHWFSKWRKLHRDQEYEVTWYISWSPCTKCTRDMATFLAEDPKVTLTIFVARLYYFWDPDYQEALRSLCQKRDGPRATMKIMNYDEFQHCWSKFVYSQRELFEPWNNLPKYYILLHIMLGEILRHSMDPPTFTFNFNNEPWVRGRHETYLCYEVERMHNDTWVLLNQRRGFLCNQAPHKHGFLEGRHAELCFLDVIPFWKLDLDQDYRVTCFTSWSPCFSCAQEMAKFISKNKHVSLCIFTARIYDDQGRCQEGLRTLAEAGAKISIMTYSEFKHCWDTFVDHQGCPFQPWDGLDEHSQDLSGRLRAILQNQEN
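Read-out is eYFP fluorescence (Ex 488/Em 500-530) from Vif-expressing HeLa A3G-eYFP cells; more signal means A3G escaped Vif-mediated degradation. Cells plated overnight, compound pinned in, incubated overnight at 37 deg C.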
Giardia killer – Small Molecules that selectively kill Giardia lamblia: qHTS. Giardia lamblia trophozoite viability. activity change, % at 7.66 µM, hits read low. 340,000 compounds, 0.15% hits. AID 540267, 2011; in the data active = activity change below about -80%; inconclusive = between about -30% and that limit;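 note: parasites exposed to compound for two days anaerobically before the ATP read; % is set by controls: 0 for no effect and ±100 for the full control effect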
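Giardia trophozoites, 100 cells per well, were exposed to compounds for 48 hrs at 37 deg C under anaerobic conditions; viability was then read as ATP content by bioluminescence after 15-30 min at room temperature.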
IL1B secr inh – qHTS for Inhibitors of Inflammasome Signaling: IL-1-beta AlphaLISA Primary Screen; 360,000 compounds, 4.7% hits; THP-1 LPS/ATP IL-1B secretion, AlphaLISA, 16 h; stronger effect = lower value; activity change, % at 57.5 µM; AID 743279, 2014; in the data active = activity change below about -50%; inconclusive = mostly about -30% to -49%; note: % is set by controls: 0 for no effect and ±100 for the full control effect
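Secreted IL-1B measured by AlphaLISA bead assay after 16 h compound exposure of THP-1 cells; compounds (final up to 57.5 uM) added 1 h before LPS (250 ng/mL) and ATP (1.25 mM) stimulation; lower signal means less secretion.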
MCF10A rereplic – A quantitative high throughput screen for small molecules that induce DNA re-replication in MCF 10a normal breast cells; MCF 10A DNA re-replication, Hoechst nuclear intensity, 48 h; Potency, µM (top dose mostly 46.1 µM), for the others: at the highest dose activity, positive = re-replication, hits mostly activators; 350,000 compounds, 2.9% hits; AID 624296, 2012; note: potency is the fitted concentration of half-maximal effect; % of control where 0% means no effect; nearly all actives have a fitted effect of over 50% in size
Vif-A3F inh – qHTS for Inhibitors of Vif-A3F Interactions: qHTS. HeLa A3F-eYFP + Vif (tagged APOBEC3F with the HIV-1 protein that degrades it), YFP fluorescence increase. Potency, µM (top dose mostly 46.1 µM), inactives show top-dose activity, negative = active. 390,000 compounds, 0.2% hits. AID 602313, 2012; note: potency is the fitted concentration of half-maximal effect; % of control where 0% means no effect; nearly all actives have a fitted effect of over 65% in size
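HeLa cells stably expressing Vif plus C-terminally eYFP-tagged A3F were seeded, incubated overnight at 37 deg C, dosed with compound, incubated overnight again at 37 deg C. Yellow fluorescence (Ex 488/Em 500-530) reported blocked Vif-mediated A3F-eYFP degradation.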
* = called active by the depositor; ? = inconclusive; · = not tested or not shown; ! = repeats disagree; [ ] = another dose, or the depositor's remark. Unless noted, calls come from the whole dose curve; as a rule, active = well fitted curve in the direction sought with a large enough effect; inconclusive = small, poorly fitted or top-dose-only effect, or another doubt; inactive = no such curve, though single readings can be large; an effect the other way counts as inactive or inconclusive.

SMILES	SW480 rereplic	Vif-A3G inh	Giardia killer	IL1B secr inh	MCF10A rereplic	Vif-A3F inh
O=C1CC(c2ccc(C(F)(F)F)cc2)c2c(c3ccccc3oc2=O)O1 (configuration not stated)	·	-1%	·	·	·	1%
O=c1[nH]c(=O)n(Cc2ccccc2)c(O)c1C=NCCN1CCNCC1	6.5µM*	-6%	1	19	2.9µM*	-5%
CN1C2CCC1CC(OC(=O)c1ccc(Cl)cc1)C2 (configuration not stated)	-6%	2%	-17	-8	12%	0%
O=C1NC(=O)C(=Cc2ccc(SC3CCCCC3)o2)C(=O)N1	?	-27%	-1	?	21µM*	?
CCOC(=O)[C@]12Cc3cc(OC)ccc3[C@H]1N(Cc1ccccc1)C(=O)c1cc(OC)ccc12	·	·	·	9	·	·
CCOCN(C(=O)CCl)c1c(C)cccc1CC	?	-1%	-23	-60*	0%	11%
CC(=O)OC1CC2(O)C3CCC4CC(O)CCC4(C)C3CCC2(C)C1C1=CC(=O)OC1 (configuration not stated)	1.6µM*	-2%	12	-80*	?	?
COCCCn1c(N)c(C(=O)NCc2ccco2)c2nc3ccccc3nc21	18µM*	6%	-26	-19	16µM*	0%
Cc1cccc(N2CCc3c2nc2ccccc2c3N)c1	24%	2%	16	-91*!	15µM*	-6%
N#C/C(=C(/O)c1ccc(S(=O)(=O)N(CCCl)CCCl)cc1)c1nc2ccccc2[nH]1	?	2%	14	-1	10µM*	2%
O=[N+]([O-])c1cc(Cl)c(O)c(-[n+]2c(-c3ccccc3)cc(-c3ccccc3)cc2-c2ccccc2)c1	11%	-9%	-2	-5	0%	0%
CSc1ccc(Cl)c(C(=O)OCC(=O)N2CCN(C(=O)c3ccco3)CC2)c1	?	0%	-18	-10	0%	-1%
COC(=O)C1=C(c2ccc(Cl)c(C(F)(F)F)c2)C[C@@H]2CC[C@H]1N2C(=O)N1CCC(O)(c2ccc(Cl)cc2)CC1	?	-8%	5	-83*	?	-16%
COc1ccc(C[C@H]2NC[C@H](O)[C@H]2OC(C)=O)cc1	3%[1.84 µM]	-11%	?	-111*	?	7%
CN1CN(c2ccccc2)C2(CCN(CCCSc3ccccc3NC(=O)/C=C/c3ccccc3)CC2)C1=O	?	?	?	-71*	?	-28%
CCOC(=O)c1c(-n2c(C)cc(C=C3C(=O)NC(=O)NC3=O)c2C)sc2c1CCCC2	29%	1%	-8	-15	?	4%
CC(C)Nc1ccc(Nc2ccccc2)cc1	24µM*	-22%	4	-95*	?	8%
[S]=[Sb][S][Sb]=[S]	-2%	·	·	·	-1%	·
COc1ccc(S(=O)(=O)Nc2ccccc2OC)cc1N=Nc1c(O)[nH]c(=S)[nH]c1=O	9%	0%	5	0	21µM*	?
COc1cccc(-n2c(/C=C/c3ccccc3O)nc3ccccc3c2=O)c1	·	-8%	·	·	·	-3%
COc1ccc(NC(=O)Cn2c3ccccc3c3nc4n(c(=O)c32)CCS4)cc1	-1%	-13%	-2	7	21µM*	10%
N#CC1(N2CCCCC2)CCCCC1	-2%	·	·	·	8%	·
O=C(CNC(=O)c1cccs1)OCC(=O)c1ccc([N+](=O)[O-])cc1	22%	1%	-13	-89*	?	-15%
CCOc1ccccc1NC(=O)c1cccn(Cc2ccccc2C)c1=O	·	1%	·	·	·	12%
CCC(C)NC(=O)c1c(N)n(CC2CCCO2)c2nc3ccccc3nc12 (configuration not stated)	18µM*	1%	-8	-57*	?	·
SMILES	SW480 rereplic	Vif-A3G inh	Giardia killer	IL1B secr inh	MCF10A rereplic	Vif-A3F inh
COc1ccc(NC(=O)CN(C)C(=O)CSC(c2ccccc2)c2ccccc2)cc1	12%	-3%	-13	-2	-1%	0%
COc1cc2c(c(OC)c1OC)-c1ccc(O)cc1C(NC(C)=O)CC2 (configuration not stated)	0.058µM*	-62%	-20	67	0.058µM*	-24%
COc1cc(CNCCc2c[nH]c3ccccc23)cc(OC)c1OC	·	2%	·	?	·	-8%
Cc1ccccc1CCNCc1ccc(Br)cc1	12%	-5%	-1	-65*	?	-1%
CC(CO)NC(=O)C1C=C2c3cccc4[nH]cc(c34)CC2N(C)C1 (configuration not stated)	-3%	·	·	·	-4%	·
C/C(=N\NC(N)=S)C12CC3CC(CC(C3)C1)C2	26µM*	?	7	?	7.3µM*	-1%
O=[N+]([O-])c1ccc(N2CCOCC2)c2c1no[n+]2[O-]	·	?	·	-105*	·	?
CCN(CC)P(=S)(c1c(C)nc2ccccn12)c1c(C)nc2ccccn12	10µM*	-22%	0	32	65%	1%
O=[N+]([O-])c1ccc(N2CCCC2)cc1N/N=C1\CN2CCC1CC2	23µM*	3%	-9	-16	1%	-2%
Cc1c(NS(=O)(=O)c2ccccc2)ccc([N+](=O)[O-])c1Cl	3%	-23%	6	-23	21µM*	6%
C=C1CC[C@@]2(O)[C@H]3Cc4ccc(O)c5c4[C@@]2(CCN3CC2CC2)[C@H]1O5	-1%	-3%	-7	0	-16%	8%
O=C(Cc1c[nH]c2ccccc12)NNCc1ccc(N(CCCl)CCCl)cc1	16µM*	4%	-17	16	25%	-10%
Cc1ccccc1-n1c(/C=C/c2ccccn2)nc2ccccc2c1=O	27%	1%	-5	-53*	18µM*	-5%
O=c1c2ccccc2nc(/C=C\c2ccccc2F)n1-c1ccc(O)cc1	·	3%	·	·	·	2%

Screening data: PubChem, National Center for Advancing Translational Sciences (NCATS)
